Molecules are shown by their SMILES. Hit rate of the full screen: of about 140,000 compounds, about 680 (0.49%) were called active. The entries come from a sample that favours actives as a whole. Unmarked numbers belong to inactive results. Rule as the data show it: active = activation above about 5% (passing the limit was not always enough); inactive = the rest.

The values that follow come from PubChem BioAssay AID803 (The Scripps Research Institute Molecular Screening Center, 2007).

The target in this experiment is Galanin receptor type 2 (Homo sapiens) (UniProt O43603). Description: GALR2 receptor agonists, primary screen, cell-based (AID 803).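 Also: 0% = vehicle buffer wells and 100% = reference agonist at full effect.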 The settings on record: GALR2-expressing cells, agonist activation read-out; at 5.6 µM; active compounds read high.
Chain of Galanin receptor type 2 (Homo sapiens) (O43603 whole entry, looked up): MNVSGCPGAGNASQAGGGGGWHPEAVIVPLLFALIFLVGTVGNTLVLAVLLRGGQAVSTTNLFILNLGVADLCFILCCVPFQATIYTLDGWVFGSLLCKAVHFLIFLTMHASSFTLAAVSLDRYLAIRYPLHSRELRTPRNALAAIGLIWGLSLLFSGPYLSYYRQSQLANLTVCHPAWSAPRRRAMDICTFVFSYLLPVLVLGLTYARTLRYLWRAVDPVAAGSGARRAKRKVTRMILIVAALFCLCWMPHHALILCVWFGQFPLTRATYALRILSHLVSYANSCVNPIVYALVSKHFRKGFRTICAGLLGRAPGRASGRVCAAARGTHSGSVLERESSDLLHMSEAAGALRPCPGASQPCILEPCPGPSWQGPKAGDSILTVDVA
For the compound `CCc1ccc(-c2nn(-c3ccccc3)cc2CSC(=N)N)cc1`, the activation is 5.34% (active).
For the compound `CCc1ccc(-c2cc(C(=O)NN3CCN(C)CC3)c3ccccc3n2)cc1`, the activation was 0.42%.
With `CC(=O)NC(Cc1ccccc1)C(=O)NC1CCN(c2ncccc2[N+](=O)[O-])CC1` (centres undefined) the figure was -0.16%.
Take `CCOc1ccccc1C1C(C(=O)OC)=CN(C)C=C1C(=O)OC`: the activation was 10.7% (active).
As for `CCCCOc1ccc(C(=O)NCC(=O)OCC(=O)N2CCN(S(=O)(=O)c3ccc(C)cc3C)CC2)cc1`, the activation was 7.56% (active).
With `O=C(Oc1ccccc1Cl)c1ccc(N2CCOCC2)c([N+](=O)[O-])c1` the figure was -1.48%; with `COc1ccc2nc(Nc3nc4ccc(NC(C)=O)cc4s3)sc2c1`, 2.62%; with `O=C(CCc1ccc(S(=O)(=O)N2CCOCC2)cc1)NN=C1CCCCCCC1`, -0.53%.
With `CC(Oc1ccccc1)C(=O)Nc1oc(-c2ccco2)c(-c2ccco2)c1C#N` (centres undefined) the figure was -0.85%; with `CC(=O)N(Cc1cccs1)C1CCOC(C)(C)C1` (centres undefined), 36.2% (active); with `CCCCNS(=O)(=O)c1ccc2nc(SCC(=O)Nc3cc(C)cc(C)c3)[nH]c2c1`, -1.87%.
With `N=c1n(CCc2ccccc2)c2ccccc2n1Cc1ccccc1F` the figure was -1.04%; with `O=C(CN1C2=NCCN2c2ccccc21)c1cccs1`, 0.13%.
As to `Cc1ccc(C)c(N2CCN(S(=O)(=O)c3ccc4c(c3)oc(=O)n4C)CC2)c1`, the activation is -1.17%.
As for `CCC(=O)Nc1c(S(=O)(=O)c2ccccc2)c2nc3ccccc3nc2n1Cc1ccccc1`, the activation was 2.15%.
For `O=c1oc2cc(O)ccc2cc1-c1ccc(F)cc1` the value was 14.9% (active); for `Nc1nc(SCC(=O)NNc2c(Cl)cc(Cl)cc2Cl)n[nH]1`, -0.67%; for `Cc1cnc(NC(=O)CSc2nnc(-c3ccc(Cl)cc3Cl)n2N)s1`, -1.9%.
`O=C(Nc1ccccc1F)c1ccccc1-c1ccc(C(F)(F)F)cc1`: the activation was -0.53%.
For `Cc1cc(C)nc(NC(=O)C(C)N2C(=O)c3ccccc3C2=O)n1` (centres undefined), the activation is -2.31%.
Turning to `Cc1ccc(C(C)NC(=O)Cn2nc(C)c([N+](=O)[O-])c2C)cc1` (centres undefined), the activation was -0.83%.
With `COc1ccc(C2CC(c3ccccc3)=NN2C(=O)c2ccc(Cl)c([N+](=O)[O-])c2)cc1` (centres undefined) the figure was 4.95% (active); with `CN(C(=O)CSc1nnc(-c2n[nH]c3ccccc23)o1)c1ccccc1`, 0.05%.
For `COc1cc(NS(=O)(=O)c2ccc(N=Cc3c(C)[nH]n(-c4ccccc4)c3=O)cc2)nc(OC)n1`, the activation is -4.11%.
With `O=C(CSc1ncnc2scc(-c3ccccc3)c12)NCc1ccc2c(c1)OCO2` the figure was -1.28%.
Regarding `O=C(O)c1ccc(NC(=O)c2cccs2)cc1`, the activation was -3%.
With `COCCN(CCOC)S(=O)(=O)c1ccc(C(=O)Nc2nc3c(s2)CCc2ccccc2-3)cc1` the figure was 12.8% (active); with `O=S(=O)(c1ccc(F)cc1)N1CCN(C(=S)NC2CCCC2)CC1`, -1.23%; with `CCn1c(SCc2ccc(C)cc2)nnc1-c1nn(-c2ccccc2)ccc1=O`, -0.25%.
For `CCCCOc1ccc(C(=O)NCc2ccncc2)cc1` the value was -0.14%; for `OC(COc1cccc2ccccc12)CN1CCN(c2ccccn2)CC1` (centres undefined), 14.5% (active).
`O=C(Cn1nnc(-c2ccccc2)n1)NCc1ccccc1`: the activation is -0.65%.
For `O=C(Cc1cccs1)Nc1nnc(SCc2ccc(F)cc2)s1` the value was 1.11%; for `COc1ccc(C2=NN(C(=O)c3cccnc3)C(c3ccccc3)C2)cc1` (centres undefined), -0.17%; for `O=C(CSc1ccccc1)Nc1cc(Cl)ccc1Oc1ccccc1`, -0.74%.
Take `CCOC(=O)CSc1nc2sc3c(c2c(=O)[nH]1)CC(C)(C)OC3`: the activation was -2.5%.
With `Cc1cc[n+](-c2[nH]c(=O)sc2/C=N/NC(=O)c2ccccc2[O-])cc1C` the figure was 1.06%; with `CCOc1ccc(C(=O)Nc2cc(OC)ccc2OC)cc1`, -2.67%; with `CCC(C)NC(=O)c1c(N)n(/N=C/c2cccs2)c2nc3ccccc3nc12` (centres undefined), -0.44%.
`O=c1cc(CO)oc(C(Nc2cccc([N+](=O)[O-])c2)c2ccccn2)c1O` (centres undefined): the activation is 0.7%.
Consider `CCOc1cc(NC(=O)c2cnccn2)c(OCC)cc1NC(=O)c1ccc(C)cc1`, for which the activation was 22.8% (active).
For the compound `CCCOc1ccc(C(=O)C(CCC(CNCC)C(=O)c2ccc(OCCC)cc2)CNCC)cc1` (centres undefined), the activation is 24.7% (active).
Turning to `Cc1cccc2cc(CN(Cc3ccc4c(c3)OCO4)Cc3nnnn3C3CCCC3)c(=O)[nH]c12`, the activation was 5.7% (active).
For `C=C(C)c1cccc(C(C)(C)NC(=O)NC2CCCC2)c1` the value was -1.16%; for `COC(=O)c1ccc(NC(=O)C(C)N2C(=O)c3ccccc3C2=O)cc1` (centres undefined), 8.37% (active); for `COc1ccc(/C(N)=N/OC(=O)CCCc2ccccc2)cc1`, -0.21%.
For `CC(=O)NNC1=Nc2ccccc2N(C)C(C)C1` (centres undefined) the value was -1.09%.
`CN(C)S(=O)(=O)c1cccc(NC(=S)N/N=C/C(=O)c2ccccc2)c1`: the activation is 0.25%.
`CCCCOc1ccc(C(=O)NN2CCN(C)CC2)cc1`: the activation was 0.08%.
With `CC(C)(C)c1ccc(C(=O)CSc2ncn[nH]2)cc1` the figure was -1.49%.
For `COc1ccc(NC(=S)SC)cc1OC` the value was -0.23%.
Turning to `CCOC(=O)Cn1c(SC)nc2sc3c(c2c1=O)CC(C)(C)OC3`, the activation is -1.18%.
For `N#Cc1ccccc1NC(=O)c1cccc(COc2ccc(Cl)cc2Cl)c1` the value was -1.81%.
Take `Cc1cc(C)nc(-n2ncc3c2CC(c2ccc(C(C)C)cc2)CC3=O)n1` (centres undefined): the activation was 0.11%.
With `Cc1cccn2c(=O)c3cc(C#N)c(=NC(=O)c4cccnc4)n(CC4CCCO4)c3nc12` (centres undefined) the figure was 7.52% (active); with `Cc1ccc(C(=O)NC(=S)NCCN2CCOCC2)cc1`, -1.71%; with `CCCn1nc(NS(=O)(=O)c2ccccc2)c2cc3cc(C)ccc3nc21`, -2.05%.
With `Cc1ccc(NC(=S)NCCN2CCOCC2)cc1` the figure was -2.96%; with `Cc1ccc2nc(-c3ccccc3)cc(C(=O)O)c2c1`, -0.75%.
For `CCOC(=O)Cc1csc(NC(NC(=O)OCC)(C(F)(F)F)C(F)(F)F)n1` the value was -2.02%; for `Cc1[nH]c2ccccc2c1/C=N\NC(=O)Cn1nnc(-c2ccccc2)n1`, 5.32% (active); for `COc1ccc(S(=O)(=O)NC(C)C(=O)Nc2cccc([N+](=O)[O-])c2)cc1` (centres undefined), -0.92%.
For `Cc1csc(NC(=O)c2ccc(-c3ccc(Cl)cc3Cl)o2)n1`, the activation was 8.53% (active).
As to `CC(C)(C)SCCNC(=O)c1cccc([N+](=O)[O-])c1`, the activation is -0.73%.
With `N#Cc1c(N)n(CCOC(=O)c2ccc(Cl)cc2)c2nc3ccccc3nc12` the figure was 7.76% (active); with `COc1cc(CN2CC(C)CC(C)C2)cc([N+](=O)[O-])c1O` (centres undefined), 0.36%; with `C=CCn1c(P(C)(=O)O)nc2ccccc21`, -0.16%.
For `CCCCn1c(O)c(N=NC(=O)Cn2c(C(F)(F)F)nc3ccccc32)c2ccccc21` the value was -0.64%; for `COc1ccc(C(C[N+](=O)[O-])n2nc(C)cc2C)cc1` (centres undefined), 5.52% (active); for `O=C(CSc1ncn[nH]1)Nc1ccnc2ccccc12`, -2.63%.
Regarding `Cn1ncc2c(NNC(=O)Cc3cccc4ccccc34)ncnc21`, the activation is 0.28%.
`CCc1ccc(Oc2coc3cc(OC(=O)c4cc5ccccc5oc4=O)ccc3c2=O)cc1`: the activation was 0.76%.
With `CN1OC(COC(=O)c2ccc(Cl)cc2)CC1c1ccccc1` (centres undefined) the figure was -1.93%; with `COC(=O)CNC(=O)c1ccccc1[N+](=O)[O-]`, -2.69%; with `C/C(=N\N=C(N)N)c1ccc(Cl)cc1`, -2.59%.
Take `Cc1cccn2c(=O)c3cc(C#N)c(=O)n(CCCN4CCOCC4)c3nc12`: the activation is 2.81%.
Turning to `CCCCCOc1ccc(CSC2=NCCN2)cc1[N+](=O)[O-]`, the activation was 0.31%.
For `C=CCn1c(CCNC(=O)c2cccs2)n[nH]c1=S` the value was -1.14%.
Regarding `COc1cc(NC(=O)c2cc([N+](=O)[O-])ccc2Br)ccc1NC(=O)c1ccco1`, the activation was -2.01%.
With `COc1cc2c(cc1/C=C1/NC(=O)N(c3ccccc3)C1=O)OCO2` the figure was 1.22%; with `COC(=O)c1ccc(NC(=O)Nc2ccc(C)cc2)cc1`, -1.78%.
Turning to `O=C1COc2ccc(NC(=O)N3CCN(c4ccc(F)cc4)CC3)cc2N1`, the activation is 12.7% (active).
For `O=C(COC(=O)Cn1cnc2ccccc2c1=O)NCC12CC3CC(CC(C3)C1)C2` the value was -1.72%; for `O=C1c2cccc3cccc(c23)N1CN1CCN(c2ccccn2)CC1`, -1.31%.
For `CCN(CC)c1ccc(S(=O)(=O)N2CCOCC2)cc1NC(=O)CSc1cccc[n+]1[O-]`, the activation was -0.35%.
For `O=C(Nc1cccc(NC(=O)N2CCN(c3ccccc3)CC2)c1)N1CCN(c2ccccc2)CC1` the value was -2.65%; for `CCOc1ccc2nc(SC(CC)C(=O)Nc3cc(C)on3)sc2c1` (centres undefined), -1.01%.
With `CN(c1ccccc1)c1nc(N)c([N+](=O)[O-])c(NCc2ccco2)n1` the figure was 1.08%; with `Cc1ccc2sc(NNC(=O)c3ccc4c(c3)OCCO4)nc2c1C`, -2.21%.
`O=C1N(c2ccc(Cl)cc2)C(c2ccc(Cl)cc2)N2CCCN12` (centres undefined): the activation was -0.59%.
`OC(COc1cccc(OCC(O)CN2CCCC2)c1)CN1CCCC1` (centres undefined): the activation was -0.12%.
Consider `CC(Sc1cccc[n+]1[O-])C(=O)Nc1cccc(S(=O)(=O)N2CCOCC2)c1` (centres undefined), for which the activation was -0.5%.
Consider `CC(=O)c1sc(N/N=C\c2ccc(C)cc2)nc1C`, for which the activation was 2.02%.
Consider `O=C1CC(NNc2ccccc2)C(=O)N1c1cccc(Cl)c1` (centres undefined), for which the activation was -2.24%.
